The list is not random: actives were taken first. Their share in the collection is about 3.2%.
PK Bst – pyruvate kinase (B. stearothermophilus) modulation. purified pyruvate kinase, luminescence ATP production; ribose 5-phosphate activator present at AC10. Potency, µM. 51,000 tested, 1.2% active; in the data active means potency below about 11 µM; inconclusive means mostly about 12 µM to 25 µM;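 the screen sought inhibitors and activators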;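 further: scaled between full activation by ribose 5 phosphate and full inhibition by luteolin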
FLuc inh – firefly luciferase inhibition. P08659. purified firefly luciferase, luminescence, 8 min. Potency, µM (highest dose often 57.1 µM), without a hit: top-dose activity change, negative = inhibition, hits mostly inhibitors. 72,000 tested, 2.2% active; active means well fitted inhibition curve with a large enough effect; inconclusive means small, poorly fitted or top-dose-only effect; further: on the % scale 0 is the no-effect control and ±100 the full control effect; nearly all actives have a fitted effect of over 40% in size
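Inhibition of light generation by firefly luciferase from ATP and luciferin was profiled with concentration-response curves per sample, ATP held at 10 uM within the enzyme's linear range. Plates were read by luminescence after an 8-minute ambient incubation.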
GBA activity – alters purified human glucocerebrosidase activity | 48,000 tested, 1.1% active | Potency, µM | purified enzyme, resorufin glucoside fluorescence (screen aimed at inhibitors), 20 min | P04062; in the data active means potency below about 15 µM; inconclusive means mostly about 16 µM to 33 µM;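 further: the screen sought inhibitors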
Target sequence (P04062 whole entry, looked up): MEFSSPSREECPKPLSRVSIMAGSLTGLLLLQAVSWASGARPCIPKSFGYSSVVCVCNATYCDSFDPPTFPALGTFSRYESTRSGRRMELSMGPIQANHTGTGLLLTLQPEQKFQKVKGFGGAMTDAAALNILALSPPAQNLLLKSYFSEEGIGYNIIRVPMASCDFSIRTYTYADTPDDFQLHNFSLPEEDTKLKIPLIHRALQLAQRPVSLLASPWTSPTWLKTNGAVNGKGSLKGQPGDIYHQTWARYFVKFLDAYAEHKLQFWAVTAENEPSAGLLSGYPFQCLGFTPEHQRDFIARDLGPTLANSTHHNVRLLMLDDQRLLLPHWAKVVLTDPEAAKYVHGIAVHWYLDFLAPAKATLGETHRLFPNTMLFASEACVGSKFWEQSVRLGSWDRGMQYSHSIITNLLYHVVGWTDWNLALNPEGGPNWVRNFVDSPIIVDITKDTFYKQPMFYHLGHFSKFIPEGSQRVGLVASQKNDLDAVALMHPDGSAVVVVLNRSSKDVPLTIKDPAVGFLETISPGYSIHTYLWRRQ
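Normal human glucocerebrosidase (0.2 nM final) was assayed with resorufin β-D-glucopyranoside (30 uM final) in 50mM citric acid/KH2PO4, 10mM sodium taurocholate, 0.01% tween-20, pH 5.9. Compounds were titrated; fluorescence (Ex 548, Em 600) read after 20 min at RT.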
Starred values were filed as active, the others as inactive; i = inactive; u = inconclusive; x = not tested or not shown; [ ] = another dose, or the depositor's remark. Potency means the concentration at half of the fitted maximal effect.

SMILES	PK Bst	FLuc inh	GBA activity
CCN(CCO)Cc1cc(=O)oc2c(C)c(C)ccc12	>57	0%	>77
O=C(Nc1ccc(N2CCCC2=O)cc1)c1cccc(F)c1	x	-13%	>77
CC(C)(CS)C(=O)N1CCC[C@H]1C(=O)O	x	-1%[25.5 µM]	x
COc1ccc(-c2nc3cnc(Nc4cccc(OC)c4)nc3n(C)c2=O)cc1	x	-2%[11.4 µM]	x
Cc1noc(C)c1C(=O)N1CCC2(CCCN(Cc3nccs3)C2)CC1	x	1%[11.4 µM]	x
O=S(=O)(/N=C(/Nc1cc(N2CCOCC2)ncn1)c1ccc(F)cc1)c1ccccc1	>57	0%	>77
COc1ccc2c(c1)sc1nc(-c3ccccc3)cn12	0.055*	0.063µM*	x
Cc1cc2n(n1)C(c1ccccc1)Nc1ccccc1-2 (stereo not given)	x	5%	>77
CCN1CCN(c2ncc(C(=O)Nc3c(F)cc(F)cc3Br)c3ccccc23)CC1	>57	1%	12*
CN1CCc2c(sc(/N=C/c3cccs3)c2C(N)=O)C1	i	-25%	>77
CCOC(=O)C1=C(CSc2nc3c(cc2C#N)CN(C)CC3)OC(N)=C(C#N)C1c1ccccc1 (stereo not given)	>26	-9%[25.5 µM]	x
O=c1c(-c2ccccc2)nc2cnc(Oc3cccc(Cl)c3)nc2n1C1CC1	x	0%[11.4 µM]	x
O=[N+]([O-])/C=C\c1cc2ccccc2[nH]1	x	0%[11.4 µM]	x
O=C(COc1ccccc1O)Nc1ccccc1Cl	x	-21%	>77
Cc1noc(C)c1-c1cc(NCc2ccccc2)ncn1	x	1%[2.29 µM]	x
CCCCc1ccc(-c2nc(N)n[nH]2)cc1	x	7.9µM*	x
CC(C)Oc1ccc(C2CNC(=O)C2)cc1 (stereo not given)	x	1%	x
C/C(=N/Nc1ccc2ccccc2n1)c1ccccc1O	x	1.3µM*	x
CC[N+](CC)(CC)CC[C@](O)(c1ccccc1)C1CCCCC1	x	-9%[25.5 µM]	x
CCCCn1c(=N)n(CC(O)COc2ccc(C)cc2)c2ccccc21 (stereo not given)	>57	-3%	11*
COCC(=O)N1CCC2(CC1)CCN(C(=O)NC(C)C)CC2	x	1%[11.4 µM]	x
N#Cc1cccc(-c2ccc3ncnc(NCc4cccnc4)c3c2)c1	x	0%[2.29 µM]	x
COc1ccc(-c2nc3cnc(N4CCOCC4)nc3n(Cc3cccc(OC)c3)c2=O)cc1	x	-2%[11.4 µM]	x
COc1cccc(-c2nc(-c3ccccc3)no2)c1	9*	10µM*	i
COc1ccc2c(c1)c1c(C)c3cnccc3c(C)c1n2CCCN	x	-1%[11.4 µM]	x
SMILES	PK Bst	FLuc inh	GBA activity
O=C(CN1CCN(c2ccccn2)CC1)Nc1ccc(Cl)c(C(F)(F)F)c1	>57	4%	u
O=c1c2c3c(sc2ncn1/N=C/c1ccco1)CCCC3	x	-19%	x
COc1cccc(-c2cncnc2Nc2ccc(F)cc2)c1	x	1%[2.29 µM]	x
N#CCCn1c(=O)c(-c2ccc(Cl)cc2)nc2cnc(OCc3ccccc3)nc21	x	0%[11.4 µM]	x
Nc1ccc(C23CC4CC(CC(O)(C4)C2)C3)cc1	9.1*	-22%	>77
CCOc1ccc(NC(=O)c2nnn(CC(=O)Nc3ccccc3OC)c2N)cc1	x	5µM*	>77
CCC(c1nnc(SCC(=O)Nc2nnc(-c3ccccc3)o2)o1)N(C)C (stereo not given)	>57	-4%	>77
c1ccc(NN(Cc2cnccn2)c2ccccc2)cc1	x	0%[11.4 µM]	x
O=C1N/C(=C\c2ccccc2)c2ccccc21	5.6*	-5%	>77
CC(Oc1ccccc1)C(=O)Nc1ccc(C(N)=O)cc1 (stereo not given)	>57	3%	>77
c1ccc(N2CCN(c3nc(NCc4ccco4)c4ccccc4n3)CC2)cc1	>26	-2%[25.5 µM]	x
CCOC(=O)c1ccc(NCc2nc3ccccc3[nH]2)cc1	x	16µM*	x
CCN(c1cccc(C)c1)S(=O)(=O)c1ccc2c(c1)CCN2C(C)=O	>57	0%	>77
O=C1c2ccccc2S(=O)(=O)N1Cc1nc2ccccc2s1	x	u	>77
c1ccc2cc(NCNc3ccc4ccccc4c3)ccc2c1	x	-14%[11.4 µM]	x
CC(C)CN1CCCC2(CCN(C(=O)c3cc(C(F)(F)F)cc(C(F)(F)F)c3)CC2)C1	x	2%[11.4 µM]	x
O=C(COC(=O)c1ccccn1)Nc1c(Cl)cccc1Cl	i	-1%	>77
CN(C)c1ncc2nc(-c3ccc(F)cc3)c(=O)n(CCc3ccccc3)c2n1	x	1%[11.4 µM]	x
O=C(COc1ccc(S(=O)(=O)NC2CCCCC2)cc1Cl)NCC1CCCO1 (stereo not given)	>57	2%	14*
COc1cc(NC(=O)C(C)C)ccc1NC(=O)c1ccco1	x	20µM*	>77
CC(=O)N1CCC2(CC1)CCN(C(=O)Nc1cccc(C#N)c1)CC2	x	0%[11.4 µM]	x
O=C(Nc1cccc(Cl)c1)Nc1ccc2c(c1)OCO2	x	16µM*	>77
COc1ccc(-c2ccc(-c3nnn(CC(=O)N4CCOCC4)n3)cc2)cc1	2.6*	1.6µM*	>77
Cc1ccc(S(=O)(=O)Nc2ccc(C(=O)Nc3cc(C)on3)cc2)cc1	>57	-1%	0.16*
Cc1cc(NC(=O)c2cc3ccccc3o2)cc(C)c1OCC(=O)N1CCOCC1	x	16µM*	>77
SMILES	PK Bst	FLuc inh	GBA activity
Cc1noc(C)c1C(=O)N1CCC[C@@]2(CCN(Cc3ccc(C#N)cc3)C2)C1	x	1%[11.4 µM]	x
O=C(C1CCN(S(=O)(=O)c2cccc3cccnc23)CC1)N1CCc2ccccc21	9.7*	4%	>77
O=C(c1ccncc1)N1CCC2(CC1)CN(c1ccccn1)C2	x	1%[11.4 µM]	x
CCOC(=O)CC(=O)Nc1ccccc1C(=O)O	x	2%	x
Oc1ccc(Cc2nccc3cc(O)c(O)cc23)cc1O	x	-2%[11.4 µM]	x
C[C@@]12CCC(=O)C=C1CC[C@H]1[C@H]3CC[C@](O)(C(=O)CO)[C@]3(C)CC[C@@H]12	x	1%	x
Cn1c(=O)c(-c2cccs2)nc2cnc(Oc3ccccc3)nc21	x	0%[11.4 µM]	x
N#Cc1cccc(-c2nc3cnc(N4CCOCC4)nc3n(C[C@H]3CCCO3)c2=O)c1	x	0%[11.4 µM]	x
COc1ccccc1NC=C1C(=O)OC(C)(C)OC1=O	x	16µM*	x
Cn1c(-c2ccc(CN3CCCCC3)o2)nc2ccccc21	>11	13µM*	>77
COc1ccc(NC(=O)N2CC[C@@]3(CCCN(C(=O)c4ccncc4)C3)C2)cc1	x	1%[11.4 µM]	x
Cc1cccc(NS(=O)(=O)c2ccc(C)c(C(=O)OCC(=O)Nc3cc(C)on3)c2)c1	>57	-1%	11*
Cc1cccc(CNc2cc(-c3ccc(C(=O)N(C)C)cc3)ncn2)c1	x	-1%[2.29 µM]	x
O=C1c2ccccc2-c2n[nH]c3cccc1c23	x	0%	x
Nc1c(C(=O)OCC2CCCO2)c2nc3ccccc3nc2n1C1CCCCC1 (stereo not given)	8.9*	-2%	u
O=C(Nc1ccc2c(c1)OCCO2)NC12CC3CC(CC(C3)C1)C2	x	13µM*	x
CCCc1cc(COC)c(C#N)c(=O)[nH]1	x	0%[11.4 µM]	x
Cc1cc(N2CCC(C(=O)Nc3ccc(F)cc3)CC2)nc(-c2ccccc2)n1	>57	2%	u
CN(C)c1ncc2nc(-c3ccc(Cl)cc3)c(=O)n(CCC#N)c2n1	x	0%[11.4 µM]	x
N[C@H](CCCC(=O)O)C(=O)O	x	-11%	x
CN1CCN(c2ccnc(-c3cccc(NS(C)(=O)=O)c3)n2)CC1	x	-1%[2.29 µM]	x
Cc1ccc(-c2cc3c(nn2)-c2ccccc2C3=O)cc1	x	0.25µM*	x
CN(Cc1ccco1)c1ncncc1-c1cccc(NS(C)(=O)=O)c1	x	0%[2.29 µM]	x
O=C(O)[C@@H]1[C@@H](C(=O)NCc2cccnc2)[C@@H]2C=C[C@@H]1O2	x	0%[11.4 µM]	x
Cc1ccc(C2CC(c3ccco3)n3ncnc3N2)cc1 (stereo not given)	x	2%	x
CC(C)=CCNc1ncnc2nc[nH]c12	x	2%[11.4 µM]	x
CCOC(=O)CCN1C(=O)[C@H]2[C@H]3[C@H](O)[C@H](O)C/C(=N/OC[C@@H](O)COCc4ccco4)[C@@H]3CC[C@@H]2C1=O	x	1%[11.4 µM]	x
Cn1c(=O)c2cc(S(=O)(=O)N3CCN(c4cccc(C(F)(F)F)c4)CC3)ccc2n(C)c1=O	>57	2%	7.3*
CN(C)c1ccc(N=Cc2ccco2)cc1	x	20µM*	x
CCS(=O)(=O)N1CCC(C(=O)Nc2cc(Cl)ccc2O)CC1	>57	-2%	14*

Screening data: PubChem BioAssay, National Center for Advancing Translational Sciences (NCATS)
